Test results reported in PubChem BioAssay (NCI).
This is part of a sample that, as a whole, favours compounds with a hit. Of some 83,000 tested, about 20% had one in any assay.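 Activity criterion: percent growth below 10, measured after cells in 96-well plates were exposed to a single compound concentration for 48 hours.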 A number with no mark means an inactive call. Calls of active or inactive are those of the source.

Key:
Experiment in all cases: NCI-60 one-dose screen, 48 h (100 = growth as untreated, 0 = no growth, -100 = all killed)
[1] = system: NCI-H23 lung; settings: 10 µM unless noted
[2] = system: NCI-H226 lung; settings: 10 µM unless noted
[3] = system: NCI-H322M lung; settings: 10 µM unless noted
[4] = system: HOP-62 NSCLC; settings: 10 µM unless noted
[5] = system: NCI-H460 lung; settings: 10 µM unless noted
[6] = system: HOP-92 NSCLC; settings: 10 µM
[7] = system: NCI-H522 lung; settings: 10 µM unless noted
[8] = system: A549/ATCC NSCLC; settings: 10 µM unless noted
[9] = system: 786-0 renal; settings: 10 µM unless noted
[10] = system: COLO 205 colon; settings: 10 µM unless noted
[11] = system: DU-145 prostate; settings: 10 µM unless noted
[12] = system: K-562 leukemia; settings: 10 µM unless noted
[13] = system: MALME-3M melanoma; settings: 10 µM unless noted
[14] = system: MDA-MB-231 breast; settings: 10 µM unless noted
[15] = system: SF-268 CNS; settings: 10 µM unless noted
[16] = system: SF-295 CNS; settings: 10 µM unless noted
[17] = system: SF-539 CNS; settings: 10 µM unless noted
[18] = system: UACC-257 melanoma; settings: 10 µM unless noted

| Structure (SMILES) | growth [1] | growth [2] | growth [3] | growth [4] | growth [5] | growth [6] | growth [7] | growth [8] | growth [9] | growth [10] | growth [11] | growth [12] | growth [13] | growth [14] | growth [15] | growth [16] | growth [17] | growth [18] |
| --- | --- | --- | --- | --- | --- | --- | --- | --- | --- | --- | --- | --- | --- | --- | --- | --- | --- | --- |
| COc1ccccc1NCc1cccn1Cc1ccc(F)cc1 | 96.6% | 90.4% | 92.5% | 92% | 103% | 81.5% | 79.5% | 101% | 92.8% | 110% | 90% | 111% | 101% | 89.4% | 92.5% | 104% | 98.6% | 102% |
| O=C(O)c1ccc(-n2cc(CNc3cc(F)c(F)c(F)c3)c(-c3ccc(F)cc3)n2)cc1 | 90% | 101% | 98% | 113% | 97.1% | 108% | 90.1% | 77.8% | 109% | 131% | 98.3% | 71.1% | 76.5% | 95.4% | 105% | 72.3% | 93.5% | 105% |
| COc1cc(-c2nnc(SCc3ccc(O)c4ncccc34)n2-c2ccccc2)cc(OC)c1OC | 9.25% (active) | 8.85% (active) | 19.2% | 6.41% (active) | -29.8% (active) | -12.5% (active) | -8.34% (active) | 0.31% (active) | 8.31% (active) | 10.1% | 15.2% | 4.83% (active) | -4.75% (active) | 24.7% | 8.87% (active) | 0.13% (active) | 0.686% (active) | -18.1% (active) |
| Cn1ccnc1C(=O)/C=C/c1ccc(CNC(=O)c2ccc(S(F)(F)(F)(F)F)cc2)cc1 | 3.4% (active) | 27% | 7.63% (active) | 17.5% | -18.1% (active) | 74.3% | 29.5% | 16% | 13.1% | 41.8% | 13.8% | 18.9% | 89.9% | 5.17% (active) | 6.38% (active) | 26.8% | -36% (active) | 89.9% |
| COc1cccc(/C=C(/C)c2ccc3cccc(OC)c3[o+]2)c1O | 105% | 103% | 98.8% | 106% | 102% | 91% | 93.6% | 102% | 98.5% | 118% | 107% | 97.2% | 105% | 89.8% | 95.3% | 101% | 103% | 110% |
| CCn1c(SCC(=O)Nc2cccc(C(=O)/C=C/c3ccc(Br)cc3)c2)nc2ccccc2c1=O | 82.9% | 88.9% | 94.3% | 98.8% | 98.9% | 76.9% | 84% | 77.7% | 99.8% | 112% | 104% | 77.3% | 95.3% | 85.5% | 100% | 98.5% | 91.4% | 96.3% |
| Cn1ccnc1C(=O)/C=C/c1ccc(CNC(=O)c2ccc(F)cc2)cc1 | 5.81% (active) | 51.7% | 29.7% | 41.6% | -27.1% (active) | 62.3% | 24.3% | 27.6% | 21.9% | 42.8% | 13.2% | 11.3% | 84% | 11% | 9.43% (active) | 49.1% | -20% (active) | 80.6% |
| NC(N)=Nc1ccc(Oc2ccc(Nc3ccc(Cl)c(C(F)(F)F)c3)cc2)cc1 | 11.8% | 48.9% | 68.5% | 76.4% | -0.702% (active) | 34.1% | 18.2% | 31.1% | 34.6% | 20% | 39% | 7.03% (active) | 61.7% | 28.4% | 39% | 22.3% | 25.5% | 68.3% |
| COc1ccccc1NC1=C(Cl)C(=O)c2nc(C)ccc2C1=O | -8.37% (active) | 29.6% | 71.1% | 74.1% | 70.8% | -83.8% (active) | -48.5% (active) | 101% | 9.17% (active) | 111% | -57.3% (active) | -21.1% (active) | -55.9% (active) | -57.3% (active) | 47.4% | 96.6% | 1.78% (active) | -82.7% (active) |
| Nc1ncc(-c2ccc3ncnc(N4CCc5cc(F)c(F)cc54)c3c2)cn1 | 38.3% | 29.1% | 33.1% | 13.4% | 18.9% | -7.6% (active) | 34% | 15.6% | 14.2% | 43.6% | 26% | 48.7% | 17.4% | 26.9% | 29.5% | 20.7% | 18.9% | 45% |
| COc1ccc(Cn2cc3c(c2-c2cc(OC)c(OC)c(OC)c2)CCc2c(CN4CCCC4)noc2-3)cc1 | 7.29% (active) | 61.7% | 51.8% | 33.8% | 9.59% (active) | 75.5% | 28.2% | 25.8% | 47.9% | 8.39% (active) | 22.7% | 14% | 19% | 36.7% | 46.5% | 12.1% | 0.316% (active) | 77% |
| C=CCN(C)S(=O)(=O)/N=C1\NC(=O)NC1=C(Cl)Cl | 37.5% | 89% | 95% | 76.5% | 45.6% | -23.4% (active) | -57% (active) | 103% | 32.2% | -40.8% (active) | 72.8% | -3.52% (active) | -69.4% (active) | -25.5% (active) | 32.2% | 102% | -23.6% (active) | 57.4% |
| O=C(CSc1nc2ccccc2c(=O)n1-c1ccc(Cl)cc1)N/N=C/c1ccc(N2CCCCC2)cc1 | 65.9% | 38.2% | 77% | 18.4% | 9.74% (active) | 62.3% | 88.1% | 49.4% | 7.2% (active) | 82.1% | 29.1% | 73.6% | 64.2% | 72% | 34.7% | 76.4% | 41.3% | 97.1% |
| CCOC(=O)c1c(NC(=O)c2ccccc2C(F)(F)F)sc2c1CCC(=O)C2 | 23.3% | 60.8% | 113% | 64.8% | 33.3% | 40.1% | 5.03% (active) | 97.5% | 104% | 56.7% | 95.3% | 12.8% | 73% | 15.2% | 22.9% | 41.6% | -6.66% (active) | 98.9% |
| Cc1ccc2c(c1)C13C(=C2Br)CCCN1C(=O)c1ccccc13 (stereo unspecified) | 92.8% | 92.3% | 97.5% | 96.9% | 105% | 78.8% | 80.8% | 98.1% | 84.3% | 108% | 102% | 46.3% | 85.3% | 93.7% | 90.6% | 94.2% | 98.4% | 93.3% |
| O=C(c1ccc(O)cc1)[C@@H]1CN[C@@]2(C(=O)Nc3ccccc32)[C@H]1c1ccc(F)cc1 | 94.5% | 96.2% | 99.7% | 99.5% | 111% | 101% | 96.6% | 108% | 110% | 116% | 111% | 88% | 98.5% | 93.6% | 97.7% | 101% | 93.7% | 114% |
| CCCCCc1ccc(S(=O)(=O)Nc2cccc(-c3csc(NC(=O)CN4CCN(C)CC4)n3)c2)cc1 | 95.1% | 93.3% | 100% | 89.5% | 21.5% | 62.3% | 89.5% | 79.7% | 63.8% | 31% | 82.4% | 7.06% (active) | 45.7% | 74.2% | 78.4% | 104% | 82.9% | 93% |
